Drawing on PubChem BioAssay (NCATS), this text covers Potency, activation and activity change, negative = inhibition for 29 molecules.

Records with an inconclusive call do not appear. Unmarked numbers belong to inactive results. The source made the active and inactive calls. Calls come from the whole dose curve; as a rule, active = well fitted curve in the direction sought with a large enough effect; inconclusive = small, poorly fitted or top-dose-only effect, or another doubt; inactive = no such curve, though single readings can be large; an effect the other way counts as inactive or inconclusive.

In assay [1] the target is Rap guanine nucleotide exchange factor 3 (Homo sapiens) (UniProt O95398). Put plainly: Confirmatory qHTS for antagonist of cAMP-regulated guanine nucleotide exchange factor 3 (EPAC1) (AID 1645880).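 For activity, negative = inhibition: plate controls were DMSO only for no effect and full effect of the ATA control for full effect.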 Note: nearly all actives have a fitted effect of over 55% in size. Note: potency is the fitted concentration of half-maximal effect. The note with it: EPAC1 Rap1B-BODIPY-GDP exchange, fluorescence; activity, negative = inhibition: at 115 µM (top of the series). The essentials: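 Released BODIPY-GDP fluoresces less than Rap1-bound BODIPY-GDP; the signal is followed at 480/540 nm at 5-min intervals over 30 min, after 5 min at room temperature. Reactions contain 100 nM EPAC1, 250 nM RAP1B-BODIPY-GDP and 50 uM GDP; results are normalized to ATA and DMSO.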
Sequence of Rap guanine nucleotide exchange factor 3 (Homo sapiens) (O95398 whole entry, looked up): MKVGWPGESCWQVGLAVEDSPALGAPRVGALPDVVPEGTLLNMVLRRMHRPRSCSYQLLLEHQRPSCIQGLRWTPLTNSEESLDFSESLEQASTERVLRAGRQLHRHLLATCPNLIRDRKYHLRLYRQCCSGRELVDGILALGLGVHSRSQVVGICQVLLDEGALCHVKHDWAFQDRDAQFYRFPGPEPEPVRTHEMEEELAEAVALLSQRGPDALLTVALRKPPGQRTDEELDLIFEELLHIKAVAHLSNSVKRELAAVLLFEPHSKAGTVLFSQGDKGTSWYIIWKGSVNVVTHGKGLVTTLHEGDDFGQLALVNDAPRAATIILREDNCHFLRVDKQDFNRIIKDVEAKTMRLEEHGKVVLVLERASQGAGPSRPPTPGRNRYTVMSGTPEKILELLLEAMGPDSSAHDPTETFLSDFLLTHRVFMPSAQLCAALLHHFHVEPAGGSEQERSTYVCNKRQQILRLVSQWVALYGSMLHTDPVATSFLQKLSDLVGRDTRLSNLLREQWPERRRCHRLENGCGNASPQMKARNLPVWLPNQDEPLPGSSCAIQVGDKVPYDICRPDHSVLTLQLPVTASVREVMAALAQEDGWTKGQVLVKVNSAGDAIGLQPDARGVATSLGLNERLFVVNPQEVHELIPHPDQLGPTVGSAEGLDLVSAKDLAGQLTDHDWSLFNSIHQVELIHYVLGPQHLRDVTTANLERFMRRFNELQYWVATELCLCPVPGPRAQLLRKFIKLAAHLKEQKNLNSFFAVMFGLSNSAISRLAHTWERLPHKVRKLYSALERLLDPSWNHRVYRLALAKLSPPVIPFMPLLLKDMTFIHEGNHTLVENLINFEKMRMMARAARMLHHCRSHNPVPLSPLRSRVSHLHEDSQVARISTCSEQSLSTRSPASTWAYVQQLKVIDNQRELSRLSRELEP
On the technique in general: qHTS replaces the single test concentration by a dilution series.

Assay [2] has the same target. Nature of the assay: Confirmatory qHTS for agonist of cAMP-regulated guanine nucleotide exchange factor 3 (EPAC1) (AID 1645881).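 Note: EPAC1 catalysed release of BODIPY-GDP from Rap1B seen as fluorescence loss; 100% = effect of cAMP agonist control; nearly all actives have a fitted effect of over 75% in size.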
Assay [3] has as its target Rap guanine nucleotide exchange factor 4 (Homo sapiens) (UniProt Q8WZA2). Put plainly: Confirmatory qHTS for agonist of cAMP-regulated guanine nucleotide exchange factor 4 (EPAC2) (AID 1645884).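 Note: nucleotide exchange releases bodipy-GDP from Rap1 and this lowers its fluorescence; % is set by controls: 0 for no effect and ±100 for the full control effect; nearly all actives have a fitted effect of over 65% in size.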
In assay [4] the target is Rap guanine nucleotide exchange factor 3 (Homo sapiens) (UniProt O95398). Put plainly: Counterscreen qHTS for antagonist of cAMP-regulated guanine nucleotide exchange factor 3 (EPAC1) (AID 1645888). Note: % of control where 0% means no effect. The essentials:
(§1)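 Measured: fluorescence of BODIPY-GDP bound to Rap1B, which falls as exchange proceeds. Conditions include 50 uM competing GDP, 5 and 30 min reads, and a later cAMP challenge for antagonist detection.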
In general terms: The purpose of a counterscreen is to sort out artefacts and off-target activity.

The target is the same in assay [5]. Nature of the assay: Counterscreen qHTS for agonist of cAMP-regulated guanine nucleotide exchange factor 3 (EPAC1) (AID 1645889). Note: % of control where 0% means no effect; nearly all actives have a fitted effect of over 40% in size. The essentials:
as §1

Sequence of Rap guanine nucleotide exchange factor 4 (Homo sapiens) (Q8WZA2 whole entry, looked up): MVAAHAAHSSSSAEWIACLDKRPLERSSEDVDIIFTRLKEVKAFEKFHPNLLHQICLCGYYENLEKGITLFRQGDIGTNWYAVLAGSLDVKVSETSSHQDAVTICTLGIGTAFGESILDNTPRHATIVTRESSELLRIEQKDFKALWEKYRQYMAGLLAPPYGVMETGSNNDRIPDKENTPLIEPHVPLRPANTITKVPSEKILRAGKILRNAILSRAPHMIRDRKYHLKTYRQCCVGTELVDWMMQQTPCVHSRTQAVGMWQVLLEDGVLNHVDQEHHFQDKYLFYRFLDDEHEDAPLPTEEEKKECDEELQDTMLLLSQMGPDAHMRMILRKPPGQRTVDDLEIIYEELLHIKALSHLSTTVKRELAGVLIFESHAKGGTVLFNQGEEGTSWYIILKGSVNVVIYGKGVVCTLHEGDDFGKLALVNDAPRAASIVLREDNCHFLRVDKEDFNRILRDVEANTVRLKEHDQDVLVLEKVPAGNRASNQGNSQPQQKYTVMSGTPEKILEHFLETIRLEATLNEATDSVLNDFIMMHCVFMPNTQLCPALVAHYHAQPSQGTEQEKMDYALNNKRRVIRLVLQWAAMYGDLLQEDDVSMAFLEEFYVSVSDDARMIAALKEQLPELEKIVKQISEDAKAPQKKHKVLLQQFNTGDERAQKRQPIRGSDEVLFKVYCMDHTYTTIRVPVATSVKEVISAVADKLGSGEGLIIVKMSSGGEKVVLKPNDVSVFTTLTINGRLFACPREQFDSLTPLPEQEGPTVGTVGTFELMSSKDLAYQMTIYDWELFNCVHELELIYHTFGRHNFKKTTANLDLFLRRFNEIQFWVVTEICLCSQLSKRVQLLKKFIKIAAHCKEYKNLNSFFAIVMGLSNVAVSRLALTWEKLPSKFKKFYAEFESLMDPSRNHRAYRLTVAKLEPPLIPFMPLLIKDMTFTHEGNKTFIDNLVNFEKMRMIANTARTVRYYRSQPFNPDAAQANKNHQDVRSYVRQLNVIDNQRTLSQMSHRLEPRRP

With `Cc1cc(C)c2nc(N3C(=O)C(O)=C(C(=O)c4ccco4)C3c3ccc(O)cc3)sc2c1` (centres undefined), the Potency in assay [1] was 37.9 µM (active). The Potency entry in assay [2], in assay [3] and in assay [4] was “inactive” each time.

For `O=C1/C(=C\c2ccc(Br)cc2)SC(=S)N1NS(=O)(=O)c1ccccc1`, the Potency in assay [1] is 11.2 µM (active). In addition, the Potency entry in assay [2] is “inactive”. For the same molecule, in assay [3], the activation is 10.7% [at 17.1 µM, percent relative to cAMP agonist control]. The activity change, negative = inhibition in assay [4] is 6.09% [at 30.8 µM].

With `CCCCOc1ccc(NS(=O)(=O)c2ccc(-n3cnnn3)cc2)cc1`, the Potency entry in assay [1], in assay [2], in assay [3] and in assay [4] was “inactive” in each case.

As to `Nc1ccc(Oc2ncccn2)cc1`, the Potency result in assay [1], in assay [2], in assay [3] and in assay [4] was “inactive” each time.

Regarding `Cc1nc2sc(C(c3cccs3)N3CCN(C(=O)c4ccco4)CC3)c(O)n2n1` (centres undefined), the Potency entry in assay [1], in assay [2], in assay [3] and in assay [4] was “inactive” each time.

Turning to `CCSc1oc(-c2cccs2)nc1S(=O)(=O)c1ccccc1`, the Potency result in assay [1], in assay [2], in assay [3] and in assay [4] was “inactive” in each case.

Consider `O=C1CC2(CCCCC2)Oc2ccc(F)cc21`, for which the Potency entry in assay [1], in assay [2], in assay [3] and in assay [4] was “inactive” in each case.

For `COc1cc(OC)c2c(-c3ccccc3)cc(=O)oc2c1C(CC(=O)N1CCOCC1)c1ccc2c(c1)OCO2` (centres undefined), the Potency entry in assay [1] and in assay [2] was “inactive” throughout. For the same molecule, in assay [3], the activation was 1.13% [at 17.1 µM, percent relative to cAMP agonist control]. Also, in assay [4], the activity change, negative = inhibition is -9.45% [at 30.8 µM].

Turning to `O=C(Cc1c(Cl)cccc1Cl)Nc1ccc(S(=O)(=O)Nc2ncccn2)cc1`, the Potency entry in assay [1], in assay [2], in assay [3] and in assay [4] was “inactive” each time.

On to `Cn1c(N)c(C(=O)COC(=O)C2(c3ccc(Cl)cc3)CCCC2)c(=O)n(C)c1=O`, for which the Potency result in assay [1], in assay [2], in assay [3] and in assay [4] was “inactive” each time.

Take `Cc1ccc(Sc2ncccc2C(=O)N(C)Cc2cccs2)c(C)c1`: the Potency result in assay [1], in assay [2], in assay [3] and in assay [4] was “inactive” each time.

For `Cc1nc(-c2ccc(C(=O)Nc3cccc(Br)c3)cc2)cs1`, the Potency entry in assay [1], in assay [2], in assay [3] and in assay [4] was “inactive” throughout.

As to `Cc1ccc(SCCSc2ncccn2)cc1`, the Potency entry in assay [1] and in assay [2] was “inactive” each time. The activation in assay [3] was -2.5% [at 17.1 µM, percent relative to cAMP agonist control]. In addition, the activity change, negative = inhibition in assay [4] was -17.4% [at 30.8 µM].

As to `CCOC(=O)c1ccccc1NC(=O)COC(=O)C(Cc1c[nH]c2ccccc12)NC(C)=O` (centres undefined), the Potency entry in assay [1], in assay [2], in assay [3] and in assay [4] was “inactive” throughout.

As to `NC1=C(Cl)C(=O)c2ccc(S(N)(=O)=O)cc2C1=O`, the Potency in assay [1] was 75.7 µM (active). In addition, the Potency result in assay [2], in assay [3] and in assay [4] was “inactive” each time.

Consider `CCCCn1nnnc1C(c1ccccc1)N1CCN(c2ccc(F)cc2)CC1` (centres undefined), for which the Potency entry in assay [1], in assay [2], in assay [3] and in assay [4] was “inactive” in each case.

As for `CN(C)CCNC(=O)c1ccc(-c2cn3c(-c4ccc(Oc5ccccc5)cc4)cnc3cn2)cc1`, the Potency result in assay [1], in assay [2], in assay [3] and in assay [4] was “inactive” throughout.

For the molecule `CCSc1nc(C)cc(C)c1S(=O)(=O)c1ccccc1C`, the Potency result in assay [1] and in assay [2] was “inactive” in each case. Besides, in assay [3], the activation is 3.71% [at 17.1 µM, percent relative to cAMP agonist control]. Also, the activity change, negative = inhibition in assay [4] was 8% [at 30.8 µM].

Consider `O=C(Cc1ccc(F)cc1)Nc1ccccc1Sc1ccccc1`, for which the Potency entry in assay [1], in assay [2], in assay [3] and in assay [4] was “inactive” each time.

Consider `O=C(CS(=O)(=O)c1ccccc1)c1cc2ccccc2oc1=O`, for which the Potency result in assay [1] and in assay [2] was “inactive” in each case. Further, the activation in assay [3] is 8.75% [at 17.1 µM, percent relative to cAMP agonist control]. The activity change, negative = inhibition in assay [4] is -20.4% [at 30.8 µM].

For the molecule `O=C(c1ccccc1)c1cccc(C(=O)c2ccccc2)c1`, the Potency result in assay [1], in assay [2], in assay [3], in assay [4] and in assay [5] was “inactive” in each case.

Consider `Cc1cc(NC(=O)COC(=O)C(C)Oc2ccc(Cl)cc2Cl)no1` (centres undefined), for which the Potency result in assay [1], in assay [2], in assay [3] and in assay [4] was “inactive” each time.

As for `Cc1cccc(C(=O)Oc2ccc(/C=N/NC(=O)c3cc(O)cc(O)c3)cc2)c1`, the Potency in assay [1] is 16.9 µM (active). Moreover, the Potency result in assay [2], in assay [3] and in assay [4] was “inactive” each time.

For the molecule `Cc1cc(C)nc(SCC(=O)c2ccc(F)c(C)c2)n1`, the Potency entry in assay [1], in assay [2], in assay [3] and in assay [4] was “inactive” each time.

Take `Cc1cccc(C)c1OCC(=O)Nc1ccccc1N1CCCCC1`: the Potency entry in assay [1], in assay [2], in assay [3], in assay [4] and in assay [5] was “inactive” throughout.

In the case of `O=C(CSc1nc2nn(-c3ccccc3)c(=O)c-2c2n1CCCCC2)c1ccc(O)c(O)c1`, the Potency in assay [1] was 2.39 µM (active). The Potency result in assay [2], in assay [3] and in assay [4] was “inactive” each time.

Consider `Cc1ccc(S(=O)(=O)Nc2ccccc2C(=O)Nc2nc(-c3ccc(F)cc3)cs2)cc1`, for which the Potency in assay [1] was 42.6 µM (active). Further, the Potency result in assay [2], in assay [3] and in assay [4] was “inactive” throughout.

As for `CCOc1ccc(-n2c(SCC(=O)Nc3ccc(F)cc3)nc3c([nH]c4ccccc43)c2=O)cc1`, the Potency entry in assay [1], in assay [2], in assay [3] and in assay [4] was “inactive” in each case.

For the molecule `O=C(CN1C(=O)NC2(CCCC2)C1=O)Nc1nc2c(F)cc(F)cc2s1`, the Potency result in assay [1], in assay [2], in assay [3], in assay [4] and in assay [5] was “inactive” each time.
